In article PMC4336329 (PLoS ONE, 2015):
Screen size: about 310,000 compounds; about 14,000 (4.5%) showed an effect of 50% or more. Effects have a minus sign here. Many of the other results were omitted from the sample, so strong results are more common in it than they were.

target: human ether-à-go-go-related gene (hERG) potassium channel (human, UniProt Q12809); assay: primary screen, population patch clamp on CHO cells stably expressing hERG; higher = less effect of the substance
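Further: peak tail current of the secondary pulse compared with the same well before compound.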

Chain of human ether-à-go-go-related gene (hERG) potassium channel (Q12809 whole entry, looked up): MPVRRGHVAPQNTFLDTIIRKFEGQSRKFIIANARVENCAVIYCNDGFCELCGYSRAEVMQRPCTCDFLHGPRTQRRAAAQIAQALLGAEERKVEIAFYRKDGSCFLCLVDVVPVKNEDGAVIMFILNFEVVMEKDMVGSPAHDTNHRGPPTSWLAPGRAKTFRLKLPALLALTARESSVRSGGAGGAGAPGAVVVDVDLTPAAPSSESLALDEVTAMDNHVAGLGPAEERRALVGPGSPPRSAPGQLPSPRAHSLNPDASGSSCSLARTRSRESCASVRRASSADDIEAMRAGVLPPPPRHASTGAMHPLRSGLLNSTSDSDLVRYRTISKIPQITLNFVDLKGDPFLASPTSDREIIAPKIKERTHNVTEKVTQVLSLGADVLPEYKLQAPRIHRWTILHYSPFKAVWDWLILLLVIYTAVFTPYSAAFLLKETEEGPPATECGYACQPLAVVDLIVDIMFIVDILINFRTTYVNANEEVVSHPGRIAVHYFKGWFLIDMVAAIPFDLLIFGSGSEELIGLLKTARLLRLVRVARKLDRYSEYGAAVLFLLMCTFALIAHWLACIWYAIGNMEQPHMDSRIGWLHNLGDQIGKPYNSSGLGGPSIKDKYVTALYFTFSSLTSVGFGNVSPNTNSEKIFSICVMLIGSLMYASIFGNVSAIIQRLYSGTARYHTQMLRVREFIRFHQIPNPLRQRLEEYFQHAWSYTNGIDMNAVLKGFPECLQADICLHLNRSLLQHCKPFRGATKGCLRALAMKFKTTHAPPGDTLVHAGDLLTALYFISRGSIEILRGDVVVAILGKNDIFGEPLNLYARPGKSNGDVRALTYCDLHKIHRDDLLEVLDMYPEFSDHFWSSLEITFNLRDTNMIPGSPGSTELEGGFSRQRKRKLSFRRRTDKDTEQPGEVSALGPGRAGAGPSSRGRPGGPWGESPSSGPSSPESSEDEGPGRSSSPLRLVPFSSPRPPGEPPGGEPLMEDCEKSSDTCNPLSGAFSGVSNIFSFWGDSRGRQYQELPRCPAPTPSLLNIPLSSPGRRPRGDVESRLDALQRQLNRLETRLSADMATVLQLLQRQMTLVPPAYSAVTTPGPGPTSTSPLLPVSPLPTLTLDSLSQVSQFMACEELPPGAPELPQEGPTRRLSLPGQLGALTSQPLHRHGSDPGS

Compound	hERG current change (%, negative = inhibition) at 10uM [%]
CCOCC(=O)N1CCN(c2ccc(F)cc2)CC1	-15.9
O=C(NCCc1ccc(C(F)(F)F)cc1)C1CC(=O)N(c2ccc3c(c2)OCCO3)C1 (centres unmarked)	-2.97
CSc1ccc(CNC(=O)c2ccc(NC(=O)C3=CSCCO3)cc2)cc1	28.4
Cc1cc(-c2cccs2)c2c(N)c(C(=O)c3ccc4c(c3)OCO4)sc2n1	5.2
O=[N+]([O-])c1cccc(NNS(=O)(=O)c2ccccc2F)c1	-29.4
O=C(NC1CCCCCC1)C1c2ccccc2C(=O)N1Cc1cccnc1 (centres unmarked)	-3.16
COc1cc(NC(=O)c2ccc(COCC(F)(F)F)cc2)cc(OC)c1OC	1.25
COc1cc(CN2CCC(C(=O)NCCC(C)C)CC2)ccc1OCc1ccccc1.O=C(O)C(=O)O	-67.8
CCCCOc1ccc(C(=O)CCN2CCCCC2)cc1.Cl	-61.5
CCOc1ccc2oc(=O)cc(CN3CCN(C(=O)c4ccco4)CC3)c2c1	-69.4
CCc1cc2c(NCCC(=O)O)ncnc2s1	4.76
COCc1nnc(SCC(=O)NCc2ccccc2)n1-c1ccccc1	-3.33
Cn1nc(C(F)(F)F)c(C#N)c1N1CCN(c2cccc(C(F)(F)F)c2)CC1	3.01
CC1CCN(CCNC(=S)Nc2ccc(Cl)cc2)CC1	-65.7
Oc1ccccc1CN1CCCC(N2CCc3ccccc3C2)C1 (centres unmarked)	-38.8
NS(=O)(=O)c1cccc(NC(=O)COC(=O)CNC(=O)c2ccc(-c3ccccc3)cc2)c1	5.77
CSc1ccccc1C(=O)C1CCCN(Cc2cnn(-c3ccccc3)c2)C1 (centres unmarked)	-67.4
C[C@]12CC[C@@H]3c4ccc(O)c(O)c4CC[C@H]3[C@@H]1CC[C@@H]2O	15.4
COc1cccc(NC(=O)N2CCN(c3cccc(C)c3)C(C)C2)c1 (centres unmarked)	-16
COc1ccc(C(=O)Nc2ccccc2)cc1NC(=O)c1cccs1	-74
CCCCN1CCNC[C@@H]1Cc1ccc(O)cc1	16
O=C(Nc1ccccc1C(F)(F)F)N1CCCCCC1	8.71

Compound	hERG current change (%, negative = inhibition) at 10uM [%]
C=CCSc1n[nH]c(-c2ccc(OCCCC)cc2)n1	-7.32
CCOC(=O)C1=C(COC(=O)CC(C)c2ccccc2)NC(=O)NC1C (centres unmarked)	-17.8
CCOc1ccc(N(CC)S(=O)(=O)c2ccc3c(c2)oc(=O)n3C)cc1	-5.43
COC(=O)c1c(N(S(C)(=O)=O)S(C)(=O)=O)sc2c1CCN(c1ncc(C(F)(F)F)cc1Cl)C2	13
O=C(Nc1ccccc1N1CCN(C(=O)c2ccc(Cl)cc2)CC1)c1cccc([N+](=O)[O-])c1	-75
Cc1ccc(OCCCCNC2CCCC(C)C2C)c(C)c1.O=C(O)C(=O)O (centres unmarked)	-56.9
O=S(=O)(NCc1ccccn1)c1ccccc1	-2.19
COc1ccc(/C=N/NC(=O)CCN2CCCCC2c2cccnc2)cc1Cn1cc([N+](=O)[O-])cn1 (centres unmarked)	-30.7
COc1ccc(/C(C)=N/NC(=O)CNC(=O)/C=C\c2ccccc2)c(OC)c1	-9.28
O=C1[C@@H]2[C@H](C(=O)N1O)[C@H]1C=C[C@@H]2C1	-5.3
CN1CCCN(C(=O)c2ccc(Br)s2)CC1	-14.5
CCCN1CCN(C(=O)Nc2ccc(OCC)cc2)CC1	-1.93
O=C(CNc1cccc(S(=O)(=O)N2CCCCC2)c1)Nc1cccc(F)c1	-9.9
CCO[C@H]1OC(C(=O)O)=C[C@@H](c2cn(C(C)=O)c3ccccc23)[C@@H]1CCCO	18.2
CCc1cc(C(=O)N2CCCC(CNC(=O)c3ccc(-c4ccccc4)cc3)C2)no1 (centres unmarked)	-58.1
O=C(CNC(=O)OCc1ccccc1)Nc1ccc(Br)cc1C(=O)c1ccccc1	-15.1
c1ccc(Oc2nnc(-c3cccs3)c3ccccc23)cc1	-5.87
COc1cccc(-c2cccc(NC(=O)C3CCN(C4CCOCC4)CC3)c2)c1	-42
O=C(O)/C=C/c1ccc(O)c(O)c1	13.1
Cn1c(CN2CCN(c3ccc(Cl)cc3)CC2)nc2ccccc21	-14.3
Cc1ncc(CN2CCC(CO)(CCOc3ccccc3)CC2)s1	-70.1
COC(=O)C1=C(N)Oc2cc(C)[nH]c(=O)c2C1c1ccccc1OC (centres unmarked)	9.48
